# Results as given in PubChem BioAssay (EPA / NIEHS).
# Results filed as inconclusive are left out. Activity calls are given as the source filed them. The calls were made as follows: active = hit-call score of the fitted dose curve at least 0.9, where 1 is the maximum; inconclusive = response in the unintended direction; inactive = score below 0.9.
# Target: rat Monoamine Oxidase, MAO-B, Central (MAOBC), Maob (gene 25750) (UniProt P19643)
# Assay: NVS_ENZ_rMAOBC: NovaScreen (NVS) Enzymatic Assay for rat Monoamine Oxidase, MAO-B, Central (MAOBC) (AID 2283238)
# Outline: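 MAO-B activity in rat brain tissue preparation, cell-free, measured radiometrically by scintillation counting 1.17 h after dosing. Screened in duplicate at 25 uM; actives then in concentration-response up to 50 uM. Loss of signal versus DMSO scored.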
# Sequence of rat Monoamine Oxidase, MAO-B, Central (MAOBC), Maob (gene 25750) (P19643 whole entry, looked up): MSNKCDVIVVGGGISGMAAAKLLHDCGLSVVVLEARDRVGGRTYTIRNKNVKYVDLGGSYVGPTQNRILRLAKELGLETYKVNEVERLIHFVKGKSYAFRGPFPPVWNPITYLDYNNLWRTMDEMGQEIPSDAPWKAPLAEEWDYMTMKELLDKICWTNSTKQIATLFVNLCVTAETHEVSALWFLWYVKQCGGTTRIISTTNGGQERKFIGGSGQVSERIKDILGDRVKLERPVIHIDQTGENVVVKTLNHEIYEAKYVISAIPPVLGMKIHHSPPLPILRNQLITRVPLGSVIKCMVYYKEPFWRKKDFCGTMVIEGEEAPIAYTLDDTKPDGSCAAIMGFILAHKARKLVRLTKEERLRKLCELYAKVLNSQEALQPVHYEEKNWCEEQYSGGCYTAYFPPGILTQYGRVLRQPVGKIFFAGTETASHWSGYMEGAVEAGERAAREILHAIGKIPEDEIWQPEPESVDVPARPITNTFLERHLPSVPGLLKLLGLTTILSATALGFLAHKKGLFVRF
Compound,AC50,outcome
Nc1c(Cl)cc([N+](=O)[O-])cc1Cl,15.3 µM (active),–
CSc1nnc(C(C)(C)C)c(=O)n1N,16.8 µM (active),–
COP(=O)(OC)OC(Br)C(Cl)(Cl)Br (configuration not stated),–,inactive
CC[C@H](C)[C@H]1O[C@]2(C=C[C@@H]1C)C[C@@H]1C[C@@H](C/C=C(\C)[C@@H](O[C@H]3C[C@H](OC)[C@@H](O[C@H]4C[C@H](OC)[C@@H](NC)[C@H](C)O4)[C@H](C)O3)[C@@H](C)/C=C/C=C3\CO[C@@H]4[C@H](O)C(C)=C[C@@H](C(=O)O1)[C@]34O)O2,–,inactive
CSC1=N[C@@](C)(c2ccccc2)C(=O)N1Nc1ccccc1,–,inactive
CCC(=O)Nc1ccc(Cl)c(Cl)c1,13 µM (active),–

# Target: sheep Cyclooxygenase-1 (Cox1), PTGS1 (gene 443551) (UniProt P05979)
# Assay: NVS_ENZ_oCOX1: NovaScreen (NVS) Enzymatic Assay for sheep Cyclooxygenase-1 (Cox1) (AID 2283239);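 also: actives reduce cyclooxygenase activity so potencies are for inhibitors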
# Outline: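 Absorbance read-out of cyclooxygenase activity in a cell-free preparation from sheep seminal vesicles, taken 0.66 hour after dosing. Initial testing was in duplicate at 25 uM, and confirmatory testing was run in concentration series.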
# Sequence of sheep Cyclooxygenase-1 (Cox1), PTGS1 (gene 443551) (P05979 whole entry, looked up): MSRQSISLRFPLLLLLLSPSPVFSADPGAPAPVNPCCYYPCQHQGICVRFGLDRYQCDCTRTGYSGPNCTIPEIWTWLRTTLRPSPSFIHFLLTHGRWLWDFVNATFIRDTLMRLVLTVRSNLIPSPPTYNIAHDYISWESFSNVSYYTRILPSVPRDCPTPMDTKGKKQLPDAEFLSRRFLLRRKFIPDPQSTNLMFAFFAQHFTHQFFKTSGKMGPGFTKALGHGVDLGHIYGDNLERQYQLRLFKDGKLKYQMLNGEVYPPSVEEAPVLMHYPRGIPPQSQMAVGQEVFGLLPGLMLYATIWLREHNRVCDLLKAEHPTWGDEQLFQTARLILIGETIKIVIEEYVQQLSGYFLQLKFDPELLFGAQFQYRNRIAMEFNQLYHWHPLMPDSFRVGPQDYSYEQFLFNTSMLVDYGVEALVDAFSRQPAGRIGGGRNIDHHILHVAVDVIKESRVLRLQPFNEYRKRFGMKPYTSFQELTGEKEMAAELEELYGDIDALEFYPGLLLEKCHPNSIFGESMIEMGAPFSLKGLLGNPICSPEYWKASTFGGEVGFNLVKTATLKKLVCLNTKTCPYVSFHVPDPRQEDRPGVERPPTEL
Compound,outcome,AC50
CCCSP(=O)(OCC)SCCC,inactive,–
CCCCOC(=O)c1ccccc1C(=O)O,inactive,–
CC(C)=CC1C(C(=O)OCN2C(=O)C3=C(CCCC3)C2=O)C1(C)C (configuration not stated),–,4.96 µM (active)

# Target: rat Monoamine Oxidase, MAO-B, Peripheral (MAOBP), Maob (gene 25750) (UniProt P19643)
# Assay: NVS_ENZ_rMAOBP: NovaScreen (NVS) Enzymatic Assay for rat Monoamine Oxidase, MAO-B, Peripheral (MAOBP) (AID 2283242)
# Description: NVS_ENZ_rMAOBP is a biochemical, single-readout assay that uses extracted gene-proteins from Rat brain in a tissue-based cell-free assay. Measurements were taken 1.17 hours after chemical dosing in a 96-well plate.NVS_ENZ_rMAOBP is one of one assay component(s) measured or calculated from the NVS_ENZ_rMAOBP assay. It is designed to make measurements of enzyme activity, a form of enzyme reporter, as detected with scintillation counting signals by Lysate-based radiodetection technology.Data from the assay component NVS_ENZ_rMAOBP was analyzed into 1 assay endpoint. This assay endpoint, NVS_ENZ_rMAOBP, was analyzed in the positive analysis fitting direction relative to DMSO as the negative control and baseline of activity. Using a type of enzyme reporter, loss-of-signal activity can be used to understand changes in the enzymatic activity as they relate to the gene Maob. Furthermore, this assay endpoint can be referred to as a primary readout, because this assay has produced multiple assay endpoints where this one serves a enzymatic activity function. To generalize the intended target to other relatable targets, this assay endpoint is annotated to the oxidoreductase intended target family, where the subfamily is monoamine oxidase.
# Binding assays used specific radioligands (tritiated, iodinated) with non-radioactive competitive displacement ligands in agonist or antagonist protocols (as indicated) and various reference compounds and inhibitors to titrate specific binding to receptors and transporters. Most enzyme assays (CYPs, kinases, phosphatases, proteases, HDACs) used recombinant protein and specific substrates (fluorescence mostly, some colorimetric and radioactive) and inhibitors, followed by a biochemical separation of substrate and product. All assays for the biochemical HTS were initially run in duplicate at a single concentration (10 uM for CYP450 assays and 25 uM for all others). Assay-chemical combinations meeting a pre-defined threshold (e.g., 30% inhibition and other criteria defined below) were then run in singleton concentration-response format with maximum concentration of 20 uM for CYPs and 50 uM for all others. Each assay was run with positive and negative controls, and concurrent controls on every plate. The follow-up (secondary) screen tested active chemical-pairs in concentration series, as well as a few additional assays not tested in the primary screen, some selected negative inactives, and several cases re-run in the concentration series for confirmatory purposes.
# Sequence of rat Monoamine Oxidase, MAO-B, Peripheral (MAOBP), Maob (gene 25750) (P19643 whole entry, looked up): as the sequence (P19643 whole entry, looked up) above
Compound,outcome,AC50
S=C1NCCN1,inactive,–
CC(C1CC1)C(O)(Cn1cncn1)c1ccc(Cl)cc1 (configuration not stated),inactive,–
Nc1c(Cl)cc([N+](=O)[O-])cc1Cl,–,39.8 µM (active)
CSc1nnc(C(C)(C)C)c(=O)n1N,inactive,–
O=c1ccc(=O)[nH][nH]1,inactive,–
Nc1nc(N)nc(NC2CC2)n1,inactive,–
Cc1nn(-c2cc(NS(C)(=O)=O)c(Cl)cc2Cl)c(=O)n1C(F)F,inactive,–
CCC(=O)Nc1ccc(Cl)c(Cl)c1,–,25 µM (active)

# Test system: rat Monoamine Oxidase, MAO-A, Central (MAOAC), gene 29253
# Assay: NVS_ENZ_rMAOAC: NovaScreen (NVS) Enzymatic Assay for rat Monoamine Oxidase, MAO-A, Central (MAOAC) (AID 2283243);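 also: potency refers to inhibition seen as signal drop below DMSO baseline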
# Outline: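 Rat brain tissue extract used as enzyme source in a cell-free radiometric assay, read by scintillation counting 1.5 hours after dosing. Loss of signal relative to DMSO baseline scored; primary screen at 25 uM in duplicate, actives followed up in concentration series.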
Compound,AC50,outcome
CN(C)C(=O)Nc1cccc(C(F)(F)F)c1,29.7 µM (active),–
C[Si](Cn1cncn1)(c1ccc(F)cc1)c1ccc(F)cc1,34 µM (active),–
Nc1c(Cl)cc([N+](=O)[O-])cc1Cl,15.6 µM (active),–
CC[C@H](C)[C@H]1O[C@]2(C=C[C@@H]1C)C[C@@H]1C[C@@H](C/C=C(\C)[C@@H](O[C@H]3C[C@H](OC)[C@@H](O[C@H]4C[C@H](OC)[C@@H](NC)[C@H](C)O4)[C@H](C)O3)[C@@H](C)/C=C/C=C3\CO[C@@H]4[C@H](O)C(C)=C[C@@H](C(=O)O1)[C@]34O)O2,–,inactive
CCC(=O)Nc1ccc(Cl)c(Cl)c1,15.3 µM (active),–

# Target: human Serotonin, 5-Hydroxytryptamine Receptor 5A (5HT5A), HTR5A (gene 3361) (UniProt P47898)
# Assay: NVS_GPCR_h5HT5A: NovaScreen (NVS) G Protein-Coupled Receptor Assay for human Serotonin, 5-Hydroxytryptamine Receptor 5A (5HT5A) (AID 2283251)
# Outline: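 Cell-free radioligand displacement binding on HEK293-derived membrane protein, 1 h incubation, filter-based scintillation counting. Primary screen in duplicate at 25 uM, actives followed in concentration series; loss of signal fitted versus DMSO.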
# Sequence of human Serotonin, 5-Hydroxytryptamine Receptor 5A (5HT5A), HTR5A (gene 3361) (P47898 whole entry, looked up): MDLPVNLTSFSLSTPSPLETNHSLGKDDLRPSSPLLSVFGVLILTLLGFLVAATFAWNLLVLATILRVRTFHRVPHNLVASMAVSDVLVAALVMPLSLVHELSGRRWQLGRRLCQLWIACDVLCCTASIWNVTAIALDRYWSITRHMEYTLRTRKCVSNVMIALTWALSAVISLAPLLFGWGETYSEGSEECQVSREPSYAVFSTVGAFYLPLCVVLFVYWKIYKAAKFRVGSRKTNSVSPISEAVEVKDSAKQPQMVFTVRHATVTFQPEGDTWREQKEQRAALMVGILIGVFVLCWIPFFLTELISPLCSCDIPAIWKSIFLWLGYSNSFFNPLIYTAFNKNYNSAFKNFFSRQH
Compound,AC50,outcome
C[Si](Cn1cncn1)(c1ccc(F)cc1)c1ccc(F)cc1,7.85 µM (active),–
CC(C)[C@H](C(=O)O[C@H](C#N)c1cccc(Oc2ccccc2)c1)c1ccc(Cl)cc1,6.96 µM (active),–
CC[C@H](C)[C@H]1O[C@]2(C=C[C@@H]1C)C[C@@H]1C[C@@H](C/C=C(\C)[C@@H](O[C@H]3C[C@H](OC)[C@@H](O[C@H]4C[C@H](OC)[C@@H](NC)[C@H](C)O4)[C@H](C)O3)[C@@H](C)/C=C/C=C3\CO[C@@H]4[C@H](O)C(C)=C[C@@H](C(=O)O1)[C@]34O)O2,7.94 µM (active),–
O=c1ccc(=O)[nH][nH]1,–,inactive

# Target: guinea pig Opioid, Kappa 1 Receptor (OpiateK), OPRK1 (gene 100135587) (UniProt P41144)
# Assay: NVS_GPCR_gOpiateK: NovaScreen (NVS) G Protein-Coupled Receptor Assay for guinea pig Opioid, Kappa 1 Receptor (OpiateK) (AID 2283252);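 also: radioligand displacement from kappa opioid receptor in guinea pig cerebellar membranes; active means reduced radioligand binding relative to DMSO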
# Outline: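 Guinea pig cerebellar membranes, radioligand displacement with filter-based scintillation counting, 2 h after dosing. Primary screen single concentration 25 uM in duplicate; actives retested in concentration series; loss of binding fitted versus DMSO.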
# Sequence of guinea pig Opioid, Kappa 1 Receptor (OpiateK), OPRK1 (gene 100135587) (P41144 whole entry, looked up): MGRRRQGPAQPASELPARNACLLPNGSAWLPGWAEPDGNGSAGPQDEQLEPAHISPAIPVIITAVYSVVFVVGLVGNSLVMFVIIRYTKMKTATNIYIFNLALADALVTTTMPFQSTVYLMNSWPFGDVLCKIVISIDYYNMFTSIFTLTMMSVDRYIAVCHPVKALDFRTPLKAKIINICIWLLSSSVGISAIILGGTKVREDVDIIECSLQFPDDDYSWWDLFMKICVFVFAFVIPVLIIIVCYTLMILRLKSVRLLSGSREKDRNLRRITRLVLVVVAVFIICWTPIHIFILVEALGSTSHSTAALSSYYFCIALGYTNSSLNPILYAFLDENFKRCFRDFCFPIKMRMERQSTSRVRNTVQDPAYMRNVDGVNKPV
row,Compound,AC50
1,C[Si](Cn1cncn1)(c1ccc(F)cc1)c1ccc(F)cc1,25 µM (active)
2,COP(=O)(OC)OC(Br)C(Cl)(Cl)Br (configuration not stated),33.3 µM (active)
3,CC[C@H](C)[C@H]1O[C@]2(C=C[C@@H]1C)C[C@@H]1C[C@@H](C/C=C(\C)[C@@H](O[C@H]3C[C@H](OC)[C@@H](O[C@H]4C[C@H](OC)[C@@H](NC)[C@H](C)O4)[C@H](C)O3)[C@@H](C)/C=C/C=C3\CO[C@@H]4[C@H](O)C(C)=C[C@@H](C(=O)O1)[C@]34O)O2,25 µM (active)

# Target: human Serotonin, 5-Hydroxytryptamine Receptor 6 (5HT6), HTR6 (gene 3362) (UniProt P50406)
# Assay: NVS_GPCR_h5HT6: NovaScreen (NVS) G Protein-Coupled Receptor Assay for human Serotonin, 5-Hydroxytryptamine Receptor 6 (5HT6) (AID 2283253)
# Outline: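 Radioligand binding to 5HT6 in HEK293-derived membranes, cell-free, 1 h after dosing; bound ligand measured by filter-based scintillation counting. Primary screen in duplicate at 25 uM; actives retested in concentration series.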
# Sequence of human Serotonin, 5-Hydroxytryptamine Receptor 6 (5HT6), HTR6 (gene 3362) (P50406 whole entry, looked up): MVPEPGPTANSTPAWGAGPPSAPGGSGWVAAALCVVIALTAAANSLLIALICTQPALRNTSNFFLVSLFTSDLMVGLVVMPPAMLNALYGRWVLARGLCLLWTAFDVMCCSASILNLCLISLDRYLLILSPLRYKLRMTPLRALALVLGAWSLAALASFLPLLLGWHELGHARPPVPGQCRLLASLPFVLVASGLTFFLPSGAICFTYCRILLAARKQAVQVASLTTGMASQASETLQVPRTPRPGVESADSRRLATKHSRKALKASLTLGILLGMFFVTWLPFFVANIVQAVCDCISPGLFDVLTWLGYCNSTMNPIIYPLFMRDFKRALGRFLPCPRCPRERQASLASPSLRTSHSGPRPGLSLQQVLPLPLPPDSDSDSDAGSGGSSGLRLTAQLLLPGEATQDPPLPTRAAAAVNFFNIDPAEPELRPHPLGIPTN
row,Compound,AC50
1,COP(=O)(OC)OC(Br)C(Cl)(Cl)Br (configuration not stated),9.88 µM (active)
2,CC[C@H](C)[C@H]1O[C@]2(C=C[C@@H]1C)C[C@@H]1C[C@@H](C/C=C(\C)[C@@H](O[C@H]3C[C@H](OC)[C@@H](O[C@H]4C[C@H](OC)[C@@H](NC)[C@H](C)O4)[C@H](C)O3)[C@@H](C)/C=C/C=C3\CO[C@@H]4[C@H](O)C(C)=C[C@@H](C(=O)O1)[C@]34O)O2,13.9 µM (active)
3,CCC(=O)Nc1ccc(Cl)c(Cl)c1,7.47 µM (active)
